About 79,000 compounds went through this panel and 15% of them were active in at least one assay; those are over-represented in the sample as a whole. Values without a mark were called inactive. Active and inactive are the calls of the source. Rule as the data show it: active = growth inhibition above about 70%; inactive = the rest.
Legend:
[1] = NCI Yeast Anticancer Drug Screen. Data for the rad50 strain (AID 155);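 also: 0% = growth of vehicle-only cultures of the same strain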; details: S. cerevisiae rad50 strain growth inhibition, stronger effect = higher value
In short: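 Inhibition values express reduced yeast growth in compound-treated cultures relative to vehicle-treated controls.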

[2] = NCI Yeast Anticancer Drug Screen. Data for the mec2-1 strain (AID 157); details: S. cerevisiae mec2-1 strain, stronger effect = higher value
In short: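 mec2-1 yeast strain, carrying an alteration in DNA damage repair or cell cycle control, was exposed to compounds; growth inhibition was measured relative to vehicle-treated controls.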

[3] = NCI Yeast Anticancer Drug Screen. Data for the sgs1 mgt1 strain (AID 161);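 also: 0% = growth of cultures given vehicle only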; details: S. cerevisiae sgs1 mgt1 strain, stronger effect = higher value
In short: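 Growth of a repair-deficient yeast mutant was monitored after compound treatment and expressed as inhibition relative to vehicle-treated cultures.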

[4] = NCI Yeast Anticancer Drug Screen. Data for the cln2 rad14 strain (AID 165);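 also: 0% = growth equal to vehicle treated cultures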; details: S. cerevisiae cln2 rad14 strain, stronger effect = higher value
In short: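 Yeast carrying cln2 and rad14 alterations (cell cycle control and DNA damage repair) were exposed to compounds. Growth inhibition was measured against vehicle-treated controls.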

[5] = NCI Yeast Anticancer Drug Screen. Data for the bub3 strain (AID 167); details: S. cerevisiae bub3 mutant strain, stronger effect = higher value
In short: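 Steps: expose the mutant yeast strain to compound; grow alongside vehicle-treated cultures; measure growth; express inhibition against the vehicle cultures.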

[6] = NCI Yeast Anticancer Drug Screen. Data for the mlh1 rad18 strain (AID 175); details: S. cerevisiae mlh1 rad18 strain growth inhibition, stronger effect = higher value
In short: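 Growth inhibition of the yeast strain was measured after compound exposure and expressed relative to vehicle-treated controls. The strain carries defined defects in DNA damage repair.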

[7] = at 5.0 µM (retest, dose inferred, filed as 0.5)
[8] = at 50.0 µM (retest, dose inferred, filed as 5.0)

Row | SMILES | growth inhibition [1, 7] [%] | growth inhibition [1, 8] | growth inhibition ([1]; at 50.0 µM) | growth inhibition [2, 7] [%] | growth inhibition [2, 8] | growth inhibition ([2]; at 50.0 µM) | growth inhibition [3, 7] | growth inhibition [3, 8] | growth inhibition ([3]; at 50.0 µM) | growth inhibition [4, 7] [%] | growth inhibition [4, 8] | growth inhibition ([4]; at 50.0 µM) | growth inhibition [5, 7] [%] | growth inhibition [5, 8] | growth inhibition ([5]; at 50.0 µM) | growth inhibition [6, 7] | growth inhibition [6, 8] | growth inhibition ([6]; at 50.0 µM)
1 | CC1N(O)C(c2ccccc2)C(c2ccccc2)=[N+]1[O-] (configuration not stated) | 16 | 25% | -5.7% | 11 | 14% | -26.9% | 16% | 26% | -20.4% | 22 | 17% | 8.8% | 22 | 26% | -20.9% | 13% | 22% | -37.4%
2 | Cc1ccc(/C=C2\CCC/C(=C\c3ccc(O)c(CN4CCCCC4)c3)C2=O)cc1 | 16 | 22% | 6.8% | 4 | 15% | -15.2% | 0% | 25% | 70.9% (active) | 7 | 27% | 42.1% | -34 | 28% | 66.5% | 9% | 18% | 84% (active)
3 | O=[N+]([O-])c1ccc(S(=O)(=O)Cc2ccccc2)c2nonc12 | 6 | 99% (active) | 99% (active) | 11 | 99% (active) | 98.8% (active) | 10% | 99% (active) | 99% (active) | -11 | 98% (active) | 96.3% (active) | 2 | 99% (active) | 98.4% (active) | 6% | 99% (active) | 98.2% (active)
4 | O=C(O)Cc1cccc2c(=O)c3cccc([N+](=O)[O-])c3[nH]c12 | 32 | 87% (active) | 74.6% (active) | 24 | 83% (active) | 58% | 24% | 60% | 53.1% | 28 | 79% (active) | 65% | 22 | 85% (active) | 45.5% | 28% | 86% (active) | 69.8%
5 | COc1ccc2[nH]c3ccc4cc[n+](CCN5CCC(C6CCN(CC[n+]7ccc8ccc9[nH]c%10ccc(OC)cc%10c9c8c7)CC6)CC5)cc4c3c2c1 | 69 | 98% (active) | 90.4% (active) | 57 | 98% (active) | 93.5% (active) | 29% | 98% (active) | 90.1% (active) | 34 | 96% (active) | 91.1% (active) | 22 | 96% (active) | 91.1% (active) | 77% (active) | 97% (active) | 90.5% (active)
6 | C/C(=C\c1ccccc1Cl)c1ccccn1 | 2 | 67% | 86.2% (active) | 2 | 49% | 89.6% (active) | 6% | 71% (active) | 80.7% (active) | -7 | 7% | -44.5% | 33 | 98% (active) | 96.8% (active) | 10% | 27% | 83% (active)
7 | CC1(C)OC2C(CO)OC(n3ncc(=S)[nH]c3=O)C2O1 (configuration not stated) | -4 | 28% | -10.5% | -8 | 6% | 10.7% | 4% | 45% | -1.45% | -1 | 45% | -1.95% | 6 | 15% | 71% (active) | -1% | 30% | -24.9%
8 | COC(=O)/C(C#N)=C1\NC(=O)CC(c2ccccc2)C1C#N (configuration not stated) | 12 | 20% | -25.2% | 9 | 16% | -27.1% | 21% | 20% | 9.25% | 5 | 19% | -1.3% | 10 | 13% | -0.9% | 23% | 18% | -16.7%
9 | O=C1OC(=O)C2C1C1C(c3ccccc3)=C(c3ccccc3)C2(O)C2C(=O)OC(=O)C12 (configuration not stated) | 25 | 25% | 76.2% (active) | 7 | 7% | 81% (active) | 16% | 16% | 69.7% | 17 | 17% | 52.5% | 4 | 4% | 74% (active) | 18% | 18% | 29.7%
10 | C1=C(c2ccccc2)C(=Nc2ccccc2)SC1=Nc1ccccc1 | 52 | 100% (active) | 99% (active) | 46 | 100% (active) | 99.5% (active) | 32% | 99% (active) | 99.5% (active) | 33 | 99% (active) | 99.3% (active) | 53 | 99% (active) | 99% (active) | 38% | 99% (active) | 99.5% (active)
11 | [O-]/[N+](O)=C\c1ccccn1 | -2 | -13% | 5.75% | 2 | -8% | 6.55% | -5% | -9% | -0.75% | -2 | -10% | -57.6% | 1 | 0% | -8.4% | 0% | -10% | 37.1%
12 | N#CC(/C=C/c1ccccc1)(NO)Nc1cccc(Cl)c1 (configuration not stated) | 6 | 98% (active) | 99.2% (active) | 32 | 99% (active) | 99.6% (active) | 39% | 99% (active) | 99.1% (active) | 10 | 99% (active) | 98.8% (active) | 29 | 99% (active) | 99.5% (active) | 23% | 99% (active) | 99.5% (active)
13 | CCOC(=O)c1ccc(C(C)C)cc1 | 3 | 96% (active) | 40.5% | 3 | 100% (active) | 79.6% (active) | 3% | 94% (active) | 55.5% | -1 | 97% (active) | 21.6% | 4 | 99% (active) | 84.3% (active) | 4% | 96% (active) | 62.1%
14 | O=C1CCC(Cc2ccc(Br)cc2)C(=O)N1 (configuration not stated) | -4 | 7% | -11.7% | -4 | 1% | 7.2% | 19% | 96% (active) | 93.7% (active) | -3 | 3% | -77.2% | -6 | -1% | -54% | -6% | 5% | -2.1%
15 | CCOC(=O)CSc1c(C(=O)OCC)c(=O)n(-c2ccccc2)c(=S)n1-c1ccccc1 | 60 | 90% (active) | 85.2% (active) | 44 | 89% (active) | 87.2% (active) | 75% (active) | 94% (active) | 87.8% (active) | 54 | 91% (active) | 80.8% (active) | 31 | 90% (active) | 85.8% (active) | 74% (active) | 89% (active) | 81.8% (active)
16 | C(=C/c1ccnc2ccccc12)/c1cccs1 | -2 | 93% (active) | 98.2% (active) | 1 | 93% (active) | 98.8% (active) | 2% | 91% (active) | 98.8% (active) | 0 | 57% | 98.1% (active) | 4 | 81% (active) | 98.3% (active) | -2% | 94% (active) | 98.2% (active)
17 | C(=N\NC1=NCCN1)/c1cccc2cc3ccncc3nc12 | 8 | 66% | 86.5% (active) | 7 | 60% | 91% (active) | -4% | 63% | 83.8% (active) | -6 | 53% | 88% (active) | -12 | 27% | 87.7% (active) | -9% | 53% | 82.5% (active)
18 | Cc1ccccc1P(=O)(c1ccccc1C)c1ccccc1C | 16 | 31% | 0.55% | 16 | 28% | 12.9% | 10% | 42% | 13.1% | 11 | 51% | 32.6% | 24 | 24% | 32.5% | 15% | 45% | 4.35%
19 | CCOC(=O)CC1=NC(=Nc2cc(Cl)ccc2Cl)SC1 | 21 | 66% | 64.5% | 23 | 56% | 40.8% | 22% | 69% | 79.6% (active) | 24 | 30% | 25.7% | 29 | 82% (active) | 77.2% (active) | 38% | 75% (active) | 66.5%
